Measurements from PMC5540273 (PLoS ONE, 2017).
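Note: KINOMEscan kinase panel screen.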

What follows are compounds tested on T1, JNK1. Conditions: concentration: 1 μM, replicates: in singlicate; n = 1.
T1 construct: gene MAPK8
With `COc1ccc(-c2cc3c(C)nc(N)nc3n([C@H]3CC[C@H](O)CC3)c2=O)cn1` the “%Inh” value was 0%. For `CCC(=O)c1c(-c2ccccc2)c2cc(Cl)ccc2c(=O)n1Cc1ccc(C(=O)O)cc1`, the “%Inh” value was 95.2%. `O=C(NCc1cccs1)c1cc(C(=O)c2c(Cl)cccc2Cl)c[nH]1` [GW823670] was tested, and the “%Inh” value was 0%. In the case of `COc1cccc(C2=C(N(C)c3ccccc3)C(=O)NC2=O)c1` [SB-334865], the “%Inh” value is reported as 30%. `CC(C)(C)c1ccc(C(=O)Nc2cn3cc(-c4ccccc4)ccc3n2)cc1` was tested, and the “%Inh” value was 13%. For `CCC(=O)c1c(-c2ccccc2)c2cc(Cl)ccc2c(=O)n1Cc1cc(S(C)(=O)=O)n(CC(F)F)n1`, the “%Inh” value was 99.1%. In the case of `CCC(=O)c1c(-c2ccccc2)c2cc(Cl)ccc2c(=O)n1Cc1cc(S(C)(=O)=O)n(CCC(C)(C)O)n1`, the “%Inh” value is reported as 99.6%. With `COc1cc2nccc(Nc3ccc(OCc4ccc(NC(C)=O)cc4)cc3)c2cc1OC.Cl` [GW440135] the “%Inh” value was 15%. In the case of `COc1cc2nccc(Nc3cccc(Oc4ccccc4)c3)c2cc1OC.Cl` [GW284543], the “%Inh” value is reported as 1%. With `Cl.c1ccc(Cn2cnc3cc(Nc4ncnc5ccccc45)ccc32)cc1` [GW272142] the “%Inh” value was 13%. For `O=C(NCCNc1ccnc(Nc2ccc(F)cc2)n1)Nc1ccc2c(c1)OCO2` [GSK1379882], the “%Inh” value was 22%. In the case of `Nc1ncnc2c1ncn2-c1ccc(Cl)cc1` [AH2635], the “%Inh” value is reported as 0%. In the case of `COc1cc(Nc2nccc(N3CCC(NC(=O)C(C)c4ccc(Cl)cc4)C3)n2)cc(OC)c1OC` (stereo not drawn) [GSK1379757], the “%Inh” value is reported as 3%. `Cc1c(Cn2c(C)nn3c(=O)cc(N4CCO[C@H](C)C4)nc23)cccc1C(F)(F)F` [GSK2373690] was tested, and the “%Inh” value was 18%. For `CCc1nc(-c2cccc(C)c2)c(-c2ccncc2)s1`, the “%Inh” value was 57%. In the case of `Cc1nnc(-c2ccc(C)c(-c3ccc(C(=O)O)cc3)c2)o1` [GW608005], the “%Inh” value is reported as 1%. In the case of `CCC(=O)c1c(-c2ccccc2)c2cc(Cl)ccc2c(=O)n1Cc1cc(C(=O)NC2CC2)n(C)n1`, the “%Inh” value is reported as 99.7%. For `Nc1nc(-c2ccccc2F)c(-c2ccnc3ccccc23)s1` [GW560459], the “%Inh” value was 56%. In the case of `Cc1nnc(-c2ccc3ncn(-c4ccc(S(C)=O)cc4)c3c2)o1` (stereo not drawn), the “%Inh” value is reported as 6%. In the case of `CCS(=O)(=O)c1ccc(OC)c(Nc2ncc(-c3ccc(F)cc3)o2)c1.Cl` [GW591947], the “%Inh” value is reported as 2%. With `CCS(=O)c1ccc(-c2coc3ccc(-c4nnc(C)o4)cc23)cc1` (stereo not drawn) the “%Inh” value was 22%. In the case of `Nc1n[nH]c2nnc(-c3ccccc3)c(-c3ccccc3)c12` [GW554060], the “%Inh” value is reported as 19%. For `O=C(Nc1n[nH]c2nc(-c3ccccc3)c(Cl)cc12)C1CC1` [SB-734909], the “%Inh” value was 56%. In the case of `COC(=O)c1c(-c2ccccc2)c2cc(Br)ccc2c(=O)n1Cc1ccc(S(C)(=O)=O)cc1`, the “%Inh” value is reported as 97.2%. `Cc1ccc(Oc2ccc(Nc3ncnc4cc[nH]c34)cc2C)cn1` was tested, and the “%Inh” value was 43%. In the case of `O=C(Nc1n[nH]c2nc(-c3ccccc3)c(Br)cc12)C1CC1` [SB-708998], the “%Inh” value is reported as 29%. For `CN(C)c1cc(-c2ccc3c(N)n[nH]c3c2)nc(N)n1` [GSK2219329], the “%Inh” value was 0%. In the case of `COc1ccc(-n2cnc3c(N)ncnc32)cc1` [SKF-97236], the “%Inh” value is reported as 12%. With `CCCC(=O)Nc1n[nH]c2ncc(-c3cccc4ccccc34)cc12` [SB-642057] the “%Inh” value was 20%. `FC(F)(F)c1ccc(-c2ncn(CCCN3CCOCC3)c2-c2ccncc2)cc1` [SB-217780] was tested, and the “%Inh” value was 55%. For `Cn1c(=O)c(F)c(Nc2ccc(I)cc2F)c2c(=O)n(OC[C@H](O)CO)cnc21`, the “%Inh” value was 18%. `COc1ccc(Nc2nccc(N3CCC(NS(=O)(=O)c4ccc(NC(C)=O)cc4)C3)n2)cc1` (stereo not drawn) [GSK1379729] was tested, and the “%Inh” value was 20%. With `Cl.NS(=O)(=O)c1cccc(Nc2cc(-c3ccc(F)cc3)n[nH]2)c1` [GW824645] the “%Inh” value was 8%. In the case of `OCCCNc1nccc(-c2c(-c3cccc(C(F)(F)F)c3)nn3cc(C(F)(F)F)ccc23)n1` [GW630813], the “%Inh” value is reported as 0%. In the case of `CCc1ccc(-c2ccc3c(c2)-c2nn(C)cc2S(=O)(=O)N3C)cc1`, the “%Inh” value is reported as 0%. `COc1ccc(-c2coc3ccc(-c4nnc(SCc5cccc(C#N)c5)o4)cc23)cc1` was tested, and the “%Inh” value was 22%.
